The whole screen tested about 13,000 compounds, of which about 3,200 (25%) showed an effect of 50% or more. The list shows a part of the results.
Test system: P. falciparum stage V gametocytes
Parameters: BacTiter-Glo ATP luminescence viability of purified stage V gametocytes in 384-well plates, per cent inhibition versus DMSO
Details: 48 h, 5 µM; inhibitor

Compound | % Inhibition
O=C(Nc1ccc(Cl)c(C(F)(F)F)c1)c1ccc(Cl)c([N+](=O)[O-])c1 [TCMDC-125647] | -24.24%
COc1ccc(CNC2CCN(C)CC2)cc1-c1ccc(S(=O)(=O)NCc2ccccc2)c(C)c1 [TCMDC-132480] | 85.24%
CC1(C)N=C(N)N=C(N)N1OCCOc1cccc(C(F)(F)F)c1 [TCMDC-131615] | 4.099%
Cc1cccc2nc(-c3cccc(-c4cccc(CNCc5cccc(N)c5)c4)c3)[nH]c12.O=C(O)C(F)(F)F [TCMDC-132928] | 56.62%
CCN(CCCN1CCCCC1)c1cc(C)nc(Nc2ccc(C(C)C)cc2)n1 [TCMDC-132454] | -8.614%
N#Cc1ccc(NC(=NCCc2c[nH]c3ccccc23)Nc2ccc(-c3ccccc3)cc2)c(O)c1 [TCMDC-140211] | -66.19%
Cc1cccc2nc(-c3ccc(-c4ccc(CN5CCN(c6cnccn6)CC5)cc4)s3)[nH]c12.O=C(O)C(F)(F)F [TCMDC-133900] | 28.24%
C=Cc1ccc(-c2c(C)[nH]c(C)c(Br)c2=O)cc1 [TCMDC-135433] | 58.24%
Cc1ccc(CN2CCC(C(=O)Nc3ccc(-c4cc5ccccc5[nH]4)cc3)CC2)o1 [TCMDC-124634] | -0.9664%
COc1ccc(-c2nc(NC(=O)Cc3coc4cc(OC)ccc34)sc2C)cc1 [TCMDC-124497] | 27.62%
COc1ccc(N2CCN(CCCCNC(=O)c3ccc(NC(=O)c4ccc(Cl)cc4)cc3)CC2)c(C)c1 [TCMDC-138431] | -16.53%
O=C(N[C@@H](CC1CCCCC1)C(=O)NCCN1CCCCC1)c1ccc(O)c(-c2cccc(C(F)(F)F)c2)c1 [TCMDC-140818] | 37.36%
CC(C)c1ccc(NC(=O)c2ccc(CN3CCCN(CC4CCCCC4)CC3)cc2)cc1 [TCMDC-136417] | -19.72%
CCN(CCCN1CCCCC1)c1cc(C)nc(Nc2ccc(Oc3ccccc3)cc2)n1 [TCMDC-132426] | 49.81%
Cc1ccc(-c2cncc(-c3cc(NC4CCN(Cc5ccccc5)CC4)nc(-c4ccccc4)n3)c2)cc1 [TCMDC-125588] | 17.17%
O=C(C1COc2ccccc2O1)N(CCCn1ccnc1)Cc1csc(-c2ccc(CNCc3ccccc3)cc2)n1 (stereo not shown) [TCMDC-141813] | 25.07%
CCc1c(CCNCC/C=C/CCNCCc2ccc(OC)c(OC)c2CC)ccc(OC)c1OC [TCMDC-132062] | 100.4%
O=C(c1cccc(-c2cccc(-c3nc4cc(F)ccc4[nH]3)c2)c1)N1CCCCC1CN1CCC(O)C1 (stereo not shown) [TCMDC-132350] | 0.1683%
COc1ccc(N2CCN(CCCCNC(=O)c3ccc(NC(=O)c4cccc(Cl)c4)cc3)CC2)c(OC)c1 [TCMDC-138183] | 74.19%
Cc1cc(C(=O)Nc2nc(-c3ccccn3)nc3ccsc23)no1 [TCMDC-135243] | 58.63%
CCCCCCNC(=O)C1Cc2c([nH]c3ccc(C)cc23)C2(CCN(CCc3ccccc3)CC2)N1 (stereo not drawn) [TCMDC-141092] | -44.59%
COc1cc2c(cc1C(F)(F)F)N(C(=O)Nc1ccc(Br)cn1)CC2 [TCMDC-139015] | -19.75%
Cc1cc(OCc2ccccc2)c(OCc2ccccc2)cc1C(O)CN(C)Cc1ccccc1 (stereo not shown) [TCMDC-131246] | 18.13%

Compound | % Inhibition
CC[C@H]1CN2CC[C@H]1C[C@@H]2[C@H](O)c1ccnc2ccc(O)cc12 [TCMDC-132025] | 31.63%
O=C(Nc1cccc(-c2ccc(-c3nc4ccccc4[nH]3)cc2)c1)Nc1ccc(F)c(F)c1F [TCMDC-133230] | -14.97%
NS(=O)(=O)c1cccc(Br)c1 [TCMDC-123819] | -1.825%
Fc1cccc(COc2ccc(Nc3ncnc4sc(C#C[C@H]5CC[C@H](CNCC(F)(F)F)N5)cc34)cc2Cl)c1 [TCMDC-135422] | -57.82%
Cc1cccc2nc(-c3ccc(-c4ccc(NC(=O)NC5CC5c5ccccc5)cc4)cc3)[nH]c12 (stereo not shown) [TCMDC-133255] | -29.85%
COc1ccc2nccc([C@@H](O)CN3CCC(NC(=O)Cc4cc5ccccc5s4)CC3)c2c1 [TCMDC-141033] | -11.21%
O=C(Nc1ccc(Oc2ccccc2)cc1)N[C@@H](Cc1ccc(O)cc1)C(=O)NC1CCN(Cc2ccc(O)c([N+](=O)[O-])c2)C1 (stereo partly shown) [TCMDC-140421] | 0.03751%
N#Cc1ccc(NC(=NC2Cc3ccccc3C2)Nc2cccc(Cl)c2Cl)c(O)c1 [TCMDC-140223] | -11.72%
Cc1[nH]c(C)c(-c2ccc(-c3ccc(OC(F)(F)F)cc3)nc2)c(=O)c1Cl [TCMDC-135677] | 60.39%
Nc1nc(-c2ccccn2)nc(-n2nc(-c3cccc(C(F)(F)F)c3)cc2N)n1 [TCMDC-134026] | 76.36%
Cc1nc2nc(N)nc(N)c2c(C)c1Cc1cccs1 [TCMDC-137642] | -3.344%
O=C(Nc1cccc(-c2ccc(-c3nc4cc(C(F)(F)F)ccc4[nH]3)s2)c1)c1cccnc1 [TCMDC-136922] | 0.1958%
CCCCC(=O)Nc1ccc(Nc2nc(C)cc(N3CCCC3)n2)cc1 [TCMDC-124717] | 46.79%
COc1ccc(Cl)cc1NC(=O)C(C)N1CCN(S(=O)(=O)c2ccccc2F)CC1 (stereo not shown) [TCMDC-123567] | -51.26%
COc1ccc(C2C(C(=O)OC3CCCCC3)=C(C)NC3=C2C(=O)CCC3)cc1Br (stereo not shown) [TCMDC-125070] | -15.5%
CNC(=O)c1ccc(/C=C/C(=O)N2CCc3ccc(-c4ccccc4)cc3C2c2cccc(C(F)(F)F)c2)cc1 (stereo not shown) [TCMDC-138253] | -22.09%
NC(Cc1cccc(I)c1)C(=O)NCC1CCCO1 (stereo not shown) [TCMDC-141273] | -21.09%
Cc1[nH]c2ccccc2c1C1=CCN(CCN2CCOc3c(Br)cccc3C2=O)CC1 [TCMDC-140965] | -7.337%
CC[C@H]1C[N+]2([O-])CC[C@@H]1C[C@H]2[C@H](O)c1cc(-c2ccccc2)nc2ccc(OC)cc12 [TCMDC-141330] | 6.04%
CCC(C)NC(=O)CN1CN(c2ccccc2)C2(CCN(C(=O)c3ccc(-c4ccccc4)cc3)CC2)C1=O (stereo not shown) [TCMDC-125175] | -41.83%
CNc1c2c(nc3ccc(NC(=O)CCCCCCc4ccccc4)cc13)CCCC2 [TCMDC-139066] | 79.48%
CCCOC(=O)c1ccc(OCCCON2C(N)=NC(N)=NC2(C)C)cc1 [TCMDC-131715] | 8.227%
Cc1cccc2[nH]c(-c3cccc(-c4ccc(NC(=O)Cc5ccccn5)cc4)c3)nc12 [TCMDC-132178] | -17.95%

Compound | % Inhibition
O=C(/C=C/c1ccc(Cl)cc1)NCCCCCN1CCC(C(=O)Nc2ccc(Cl)c(Cl)c2)CC1 [TCMDC-136123] | -40.47%
Cc1cccc2[nH]c(-c3ccc(-c4cccc(CNCCN(C)C)c4)cc3)nc12 [TCMDC-132682] | 17.36%
Cc1ccc(O)c(CN2CCCC(COC(c3ccc(F)cc3)c3ccc(F)cc3)C2)c1 (stereo not shown) [TCMDC-136033] | -2.358%
O=C(Nc1ccc(OC2CCN(Cc3ccccc3)CC2)c(Cl)c1)c1cccs1 [TCMDC-133990] | 24.3%
CCOC(=O)c1ccc(NC(=O)Nc2ccc(-c3ccc(-c4nc5ccc(C(F)(F)F)cc5[nH]4)cc3)cc2)cc1 [TCMDC-133260] | 23.97%
CN1CCC(N2CCN(Cc3ccc(-c4ccc(-c5nc6ccccc6[nH]5)s4)cc3)CC2)CC1 [TCMDC-133851] | 67.23%
O=C(/C=C/c1ccc(Cl)c(Cl)c1)NCCC(CN1CCC(c2c[nH]c3ccccc23)CC1)c1ccccc1 (stereo not drawn) [TCMDC-139621] | 20.48%
Cc1cc(-c2nc3cncc(-c4cccc(CN5CCCC5Cc5cccnc5)c4)c3n2C)nn1C (stereo not shown) [TCMDC-135046] | -7.326%
Cc1c(C)c2c(c(C)c1O)CCC(C)(CCC(=O)O)O2 (stereo not shown) [TCMDC-131686] | -4.216%
Cc1cc(F)ccc1-c1nc(N(C)CCN(C)C(=O)N(C)c2ccccc2)nc2c1ccc(=O)n2-c1c(F)cccc1F [TCMDC-141720] | 17.64%
Cc1cc(Oc2cc(NC(=O)c3sc4ncn(Cc5ccccc5F)c(=O)c4c3C)cc([N+](=O)[O-])c2)ccc1Cl [TCMDC-125704] | 16.56%
CCCC(=O)NC(c1cccs1)c1cc(Cl)c2cccnc2c1O (stereo not drawn) [TCMDC-123634] | 68.96%
O=c1ccc2ccc(O)c(O)c2o1 [TCMDC-125839] | -8.739%
CCc1ccc(CN2CCC(CNC(=O)c3cc(-c4cccc(Cl)c4)cs3)C2)cc1 (stereo not drawn) [TCMDC-134434] | 86.46%
COc1ccc(CNCc2ccc(-c3ccc(-c4nc5cc(C(F)(F)F)ccc5[nH]4)s3)cc2)cc1.O=C(O)C(F)(F)F [TCMDC-132719] | -32.49%
CNC(=O)c1[nH]c(-c2ccccc2)nc1NC(C)=O [TCMDC-131315] | -0.1444%
O=C(Nc1cccc(C(F)(F)F)c1)c1ccc(S(=O)(=O)NC2CCN(CC3CCCCC3)C2)cc1 (stereo not shown) [TCMDC-132772] | 86.66%
Cc1cccnc1CNc1nccc2c(C)c(C)[nH]c12 [TCMDC-134148] | -85.57%
COc1ccc2nc(-c3ccc(F)cc3)cc([C@@H](O)[C@@H]3C[C@@H]4CCN3CC4C=NO)c2c1 (stereo partly drawn) [TCMDC-141395] | 28.31%
COc1ccc2nccc([C@@H](O)CN3CCC(NCc4cc5c(Cl)cc(Cl)cc5[nH]4)CC3)c2c1 [TCMDC-140649] | 102.2%
CC(=O)c1ccc(-c2ccc(C(=O)NCCCCN3CCC(c4ccc5c(c4OCC(N)=O)CCCC5)CC3)cc2)s1 [TCMDC-134174] | -29.18%

Source: paper PMC4552634, “A New Set of Chemical Starting Points with Plasmodium falciparum Transmission-Blocking Potential for Antimalarial Drug Discovery” (PLoS ONE, 2015)
